{"source": "PubChem BioAssay AID1259418", "about": "(Broad Institute, 2018)", "note": "Out of some 3,400 compounds screened, about 840 (25%) were called active. Not shown: some 11% with an inconclusive outcome. These entries were drawn from the full list. Measured potencies and affinities stand elsewhere. Unmarked numbers belong to inactive results.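 How the source made its calls: active means fitted half-maximal concentration of signal decrease at or below twice the sample's top tested concentration; inconclusive means flat curve between -70 and -30 percent, or poor fit; inactive means flat within 30 percent, signal rise, or potency above limit.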", "data": [{"assay": "T. gondii growth inhibition with IFN-gamma, dose response, cell-based, ME49Luc, HeLa, luciferase, 72 h (AID 1259418)", "conditions": "T. gondii ME49Luc in IFN-y HeLa, active compounds read low, -100% = high-dose IFN-γ control wells; at 19.5 µM unless noted", "values": [{"smiles": "Cc1cc(C(F)(F)F)nn1CC(=O)N1CCCC1c1cc(C(C)C)no1", "note": "(stereo not drawn)", "max activity": "16% [at 2.6 µM]"}, {"smiles": "COc1cccc(CC(=O)N2CCC[C@@H]2C(=O)NCCc2csc(-c3ccccc3)n2)c1", "max activity": "18.6% [at 0.16 µM]"}, {"smiles": "Cc1ccc2c(c1C)-n1cccc1C1(CCN(C(=O)c3ccc(Br)o3)CC1)N2", "max activity": "9.35% [at 0.35 µM]"}, {"smiles": "COc1ccc(-c2nc(NCc3ccc(C)o3)c3ccccc3n2)cc1", "max activity": "-32.7% [at 1.35 µM]"}, {"smiles": "COc1ccc(-c2nc(N(CC(C)C)CC(C)C)c3ccccc3n2)cc1", "max activity": "-12.7% [at 0.35 µM]"}, {"smiles": "COc1ccc(-c2nc(N(C)Cc3ccccc3)c3ccccc3n2)cc1", "max activity": "21.9%"}, {"smiles": "CCCCN(C)c1nc(-c2ccc(OC)cc2)nc2ccccc12", "max activity": "16.9% [at 0.35 µM]"}, {"smiles": "CN(Cc1ccco1)c1nc(-c2ccc(Cl)cc2)nc2ccccc12", "max activity": "-31.8% [at 0.16 µM]"}, {"smiles": "Cc1ccc(-c2coc(-c3ccc(NC(=O)Nc4cc(C)cc(C)c4)cc3)n2)cc1", "max activity": "-13.8% [at 0.68 µM]"}, {"smiles": "CCc1nc(OCC(=O)Nc2cc(C)cc(C)c2)c2ccccc2n1", "max activity": "9.9% [at 10 µM]"}, {"smiles": "COc1ccc(S(=O)(=O)N(Cc2nc(-c3ccccc3)oc2C)c2ccccc2OC)cc1", "max activity": "-10.3% [at 5 µM]"}, {"smiles": "COc1ccccc1N(Cc1nc(-c2ccccc2)oc1C)S(=O)(=O)c1ccc(C)cc1", "max activity": "13.3% [at 0.16 µM]"}, {"smiles": "c1cnc(N2CCC(Oc3cnccn3)CC2)nc1", "max activity": "28.4% [at 10 µM]"}, {"smiles": "CCc1ccccc1NC(=O)Nc1ccc(-c2nc(-c3ccc(C)cc3)co2)cc1", "max activity": "-15.7% [at 0.68 µM]"}, {"smiles": "CCOc1ccc(CC(=O)N2CCC3(CC2)Nc2cc(OC)ccc2-n2cccc23)cc1OCC", "max activity": "-11.1% [at 10 µM]"}, {"smiles": "COc1ccc(CNc2nc(SCc3cc(=O)n4cc(Cl)ccc4n3)nc3ccccc23)cc1", "max activity": "14.6% [at 5 µM]"}, {"smiles": "COCC#Cc1ccc([C@H]2[C@@H](CO)N3C(=O)CN(C(=O)C4CCCCC4)C[C@@H]23)cc1", "max activity": "51.9%"}, {"smiles": "COCC#Cc1ccc([C@@H]2[C@@H](CO)N3C(=O)CN(C(=O)c4ccncc4)C[C@@H]23)cc1", "max activity": "31.2%"}, {"smiles": "COCC#Cc1ccc([C@@H]2[C@H]3CN(C(=O)C4CCCCC4)CC(=O)N3[C@H]2CO)cc1", "max activity": "27.9%"}, {"smiles": "COCC#Cc1ccc([C@@H]2[C@@H](CO)N3C(=O)CN(C(=O)c4ccncc4)C[C@H]23)cc1", "max activity": "28.6%"}, {"smiles": "COc1ccc(NC(=O)Nc2ccc(-c3nc(-c4ccc(C)cc4)co3)cc2)cc1Cl", "max activity": "83.9%"}, {"smiles": "COc1cccc(NC(=O)CCC2Nc3c4ccccc4nc(=S)n3C2=O)c1", "note": "(stereo not drawn)", "max activity": "16.8% [at 0.68 µM]"}, {"smiles": "Cc1ccc(Cl)cc1N(CC(=O)Nc1c(F)cccc1F)S(C)(=O)=O", "max activity": "6.87%"}, {"smiles": "Cc1sc(-c2nc(C(C)C)cs2)cc1S(=O)(=O)N1CCC(C)CC1", "max activity": "11.7%"}, {"smiles": "Cc1ccccc1-c1nc(CN2CCN(C(=O)Nc3cccc(Cl)c3)CC2)c(C)o1", "max activity": "10.5% [at 5 µM]"}, {"smiles": "Cc1ccc(-c2nc3c(s2)CN(C(=O)Nc2cccc(C)c2C)CC3)cc1", "max activity": "22.5% [at 5 µM]"}, {"smiles": "CC(=O)NCCNC(=O)CC1Nc2c3ccccc3nc(=S)n2C1=O", "note": "(stereo not drawn)", "max activity": "32%"}, {"smiles": "COc1ccccc1CNc1nc(-c2ccc(Cl)cc2)nc2ccccc12", "max activity": "9.39% [at 0.35 µM]"}, {"smiles": "Cc1oc(-c2ccccc2)nc1Cn1nnc(-c2nc(-c3cccc(Br)c3)no2)c1C", "max activity": "5.37% [at 0.16 µM]"}, {"smiles": "Cc1nc(CCNC(=O)C2CCN(S(=O)(=O)c3cccc(Cl)c3C)CC2)cs1", "max activity": "-10.4% [at 5 µM]"}, {"smiles": "CCCCc1ccc(Nc2ncnc3c2cnn3-c2ccc(OC)cc2)cc1", "max activity": "8.01% [at 5 µM]"}, {"smiles": "Cc1cccc(C)c1NC(=O)CN1CCC2(CC1)N=C(c1cccc(F)c1)C(=O)N2", "max activity": "21.4% [at 0.35 µM]"}, {"smiles": "COc1cc(NC(=O)COc2nc(C)nc3ccccc23)cc(OC)c1OC", "max activity": "39.1% [at 0.35 µM]"}, {"smiles": "O=S(=O)(c1ccccc1F)N1CCC(c2nc3ccc(-c4ccncc4)cn3n2)CC1", "max activity": "-8.38% [at 0.16 µM]"}, {"smiles": "O=C(C1CCOCC1)N1CC(=O)N2[C@@H](CO)[C@H](c3ccc(/C=C/c4ccccc4)cc3)[C@@H]2C1", "max activity": "16.6%"}, {"smiles": "CC(C)NC(=O)N1CC(=O)N2[C@H](CO)[C@H](c3ccc(/C=C/c4ccccc4)cc3)[C@@H]2C1", "max activity": "15.1%"}, {"smiles": "CC(C)c1ccc(-c2nc3c([nH]2)c(=O)n(C)c(=O)n3C)cc1", "max activity": "36.8%"}, {"smiles": "COc1ccc(-c2nc(N3CCN(c4ccccc4OC)CC3)c3ccccc3n2)cc1", "max activity": "-19.4% [at 0.35 µM]"}, {"smiles": "COc1ccc(-c2nc(N3CCN(c4ccccc4F)CC3)c3ccccc3n2)cc1", "max activity": "-17% [at 0.35 µM]"}, {"smiles": "COc1ccc(CCNc2ncnc3c2cnn3-c2ccc(C)cc2C)cc1OC", "max activity": "-45% [at 0.16 µM]"}, {"smiles": "CCc1nc(OCC(=O)Nc2ccc(F)cc2)c2ccccc2n1", "max activity": "24.6% [at 0.35 µM]"}, {"smiles": "COc1ccc(-c2nc(Cn3c(=O)c4c(C)cc(C)nc4n(-c4ccccc4)c3=O)c(C)o2)cc1OC", "max activity": "-11.3% [at 1.35 µM]"}, {"smiles": "COc1ccc(NC(=O)CN2CCC3(CC2)N=C(c2ccc(Cl)cc2)C(=O)N3)cc1", "max activity": "-12.9% [at 0.68 µM]"}, {"smiles": "Cc1ccc(NC(=O)CN2CCC3(CC2)N=C(c2cccc(F)c2)C(=O)N3)cc1F", "max activity": "-40.4%"}, {"smiles": "CCc1ccccc1NC(=O)N1CCc2nc(-c3ccc(OC)c(OC)c3)sc2C1", "max activity": "6.34%"}, {"smiles": "CCC(=O)N1CCC2(CC1)Nc1ccc(C)c(C)c1-n1cccc12", "max activity": "-7.02% [at 5 µM]"}, {"smiles": "Cc1nc(OCC(=O)Nc2cc(F)ccc2C)c2ccccc2n1", "max activity": "23.1% [at 10 µM]"}, {"smiles": "Cc1ccc(-c2coc(-c3ccc(NC(=O)c4ccc(F)cc4)cc3)n2)cc1", "max activity": "95.6%"}, {"smiles": "Cc1ccc(-c2ccc([C@@H]3[C@H](CO)N4C(=O)CN(C(=O)NC(C)C)C[C@@H]34)cc2)cc1", "max activity": "16.7% [at 5 µM]"}, {"smiles": "Cc1ccc(-c2ccc([C@H]3[C@@H](CO)N4C(=O)CN(C(=O)NC(C)C)C[C@@H]34)cc2)cc1", "max activity": "46.5%"}, {"smiles": "COc1ccccc1NC(=O)N1CC(=O)N2[C@H](CO)[C@H](c3ccc(C#CC(C)C)cc3)[C@H]2C1", "max activity": "25.9% [at 5 µM]"}, {"smiles": "COc1ccccc1NC(=O)N1CC(=O)N2[C@H](C1)[C@@H](c1ccc(C#CC(C)C)cc1)[C@@H]2CO", "max activity": "-17.8%"}, {"smiles": "CCOc1ccc(-c2nc(CN3CCN(C(=O)Nc4ccccc4C(F)(F)F)CC3)c(C)o2)cc1", "max activity": "13.7% [at 2.6 µM]"}, {"smiles": "O=C(NCCc1csc(-c2ccccc2)n1)C1CCN(C(=O)COc2ccccc2)CC1", "max activity": "-18.1% [at 0.68 µM]"}, {"smiles": "O=C(O)c1ccc(NC(=NCCc2ccccc2)N2CCN(c3ncnc4ccccc34)CC2)cc1", "max activity": "6.72%"}, {"smiles": "COc1ccc(NC(=O)Nc2ccc(-c3nc(-c4ccccc4)co3)cc2)cc1", "max activity": "-14% [at 0.68 µM]"}, {"smiles": "CCOc1ccccc1-c1nc(CN(c2ccccc2OC)S(=O)(=O)c2ccc(C)cc2)c(C)o1", "max activity": "-6.32%"}, {"smiles": "CCOc1ccccc1-c1nc(CN(c2ccccc2)S(=O)(=O)c2ccccc2)c(C)o1", "max activity": "15.6%"}, {"smiles": "COc1ccccc1N(Cc1nc(-c2cccc(OC)c2OC)oc1C)S(=O)(=O)c1ccccc1", "max activity": "3.95%"}, {"smiles": "COc1ccc(-c2nc(Cn3nnc(-c4nc(-c5ccccc5)no4)c3C)c(C)o2)cc1", "max activity": "11% [at 0.16 µM]"}, {"smiles": "Cc1ccc(NC(=O)Nc2ccc(-c3nc(-c4ccccc4)co3)cc2)cc1C", "max activity": "24.4%"}, {"smiles": "Cc1cc(-n2nnc(C(=O)N3CCC(N4CCCCC4)CC3)c2-c2ccncc2)ccc1F", "max activity": "-34.1%"}, {"smiles": "Cc1ccccc1C(=O)N1CCC2(CC1)Nc1cc(F)ccc1-n1cccc12", "max activity": "-6.16% [at 1.35 µM]"}, {"smiles": "COc1ccc(OCC(=O)N2CCC3(CC2)Nc2ccc(C)c(C)c2-n2cccc23)cc1", "max activity": "-9.59% [at 2.6 µM]"}, {"smiles": "CCOC(=O)C1CCCN(c2nc(-c3ccc(Cl)cc3)nc3ccccc23)C1", "note": "(stereo not drawn)", "max activity": "5.87% [at 0.35 µM]"}, {"smiles": "Cc1noc(C)c1S(=O)(=O)N1CSC[C@@H]1C(=O)NCCc1csc(-c2ccccc2)n1", "max activity": "13.2% [at 1.35 µM]"}, {"smiles": "Cc1cccc(NC(=O)Nc2ccc(-c3nc(-c4ccc(C)cc4C)co3)cc2)c1", "max activity": "-13.9% [at 0.16 µM]"}, {"smiles": "COc1ccccc1-c1noc(-c2nnn(Cc3nc(-c4cccc(Cl)c4)oc3C)c2C)n1", "max activity": "9.3% [at 0.16 µM]"}, {"smiles": "CCc1nc(OCC(=O)Nc2ccccc2C(F)(F)F)c2ccccc2n1", "max activity": "15.4% [at 2.6 µM]"}, {"smiles": "Cc1ccc(-c2coc(-c3ccc(NC(=O)NCc4ccccc4)cc3)n2)c(C)c1", "max activity": "5.28% [at 0.16 µM]"}, {"smiles": "COc1ccc(-c2nc(Cn3nnc(-c4nc(-c5ccccn5)no4)c3C)c(C)o2)cc1", "max activity": "-5.61% [at 10 µM]"}, {"smiles": "COc1ccccc1-c1nc(C)c(-c2ccc(SCc3ccccc3)nn2)s1", "max activity": "-5.61% [at 0.68 µM]"}, {"smiles": "COc1ccc2c(c1)NC1(CCN(C(=O)c3ccc(Br)cc3)CC1)c1cccn1-2", "max activity": "15.6% [at 0.68 µM]"}]}]}
